The structures appear in SMILES notation. Screen size: about 96,000 compounds; about 19,000 (20%) were called active. Only a sample is shown. Values without a mark were called inactive.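 Rule for the calls: active = blocking of liver enzyme CYP2C9 beyond about 50% at 5 µM (limit read from the data); inactive = the rest.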

Broadly, the inhibition is the change of the read-out against control, counted positive when it falls.

The test deals with Cytochrome P450 2C9 (Homo sapiens) (UniProt P11712). Nature of the test: blockers of cytochrome P450 2C9 activity – biochemical, luminescence, ADME assay, primary screen (AID 777). To be noted: CYP2C9 Supersomes, luciferin-H conversion, at 5 µM, hits give high values.
Cytochrome P450 2C9 (Homo sapiens), sequence (P11712 whole entry, looked up): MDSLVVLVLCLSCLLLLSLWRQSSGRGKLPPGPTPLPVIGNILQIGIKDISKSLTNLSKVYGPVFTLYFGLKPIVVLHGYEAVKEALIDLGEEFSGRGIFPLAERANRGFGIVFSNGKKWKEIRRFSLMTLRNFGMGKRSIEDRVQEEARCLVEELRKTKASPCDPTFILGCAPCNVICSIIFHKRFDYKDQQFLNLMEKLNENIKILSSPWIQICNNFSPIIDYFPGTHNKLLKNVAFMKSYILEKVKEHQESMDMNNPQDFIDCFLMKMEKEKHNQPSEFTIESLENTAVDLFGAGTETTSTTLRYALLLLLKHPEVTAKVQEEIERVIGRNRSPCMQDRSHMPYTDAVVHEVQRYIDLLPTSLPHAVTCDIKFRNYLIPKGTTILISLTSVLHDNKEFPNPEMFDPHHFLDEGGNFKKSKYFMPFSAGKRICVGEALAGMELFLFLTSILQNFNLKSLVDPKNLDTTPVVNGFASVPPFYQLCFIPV
As for `CCOC(=O)c1sc(NC(=O)CSc2nc(C)cc(C(F)(F)F)n2)c(C#N)c1C`, the inhibition was 24.8%.

`CC1(C)Cc2nc3sc4c(SCC(=O)NC(c5ccccc5)c5ccccc5)ncnc4c3cc2CO1`: the inhibition is 20.2%.

For `COC(=O)c1c(NC(=O)CSc2nncs2)sc2c1CCCCC2`, the inhibition is 91.9% (active).

In the case of `CCN1CCN(Cc2c(O)ccc3c(=O)c(-c4ccc(OC)c(OC)c4)c(C(F)(F)F)oc23)CC1`, the inhibition is 8.1%.

Turning to `Cc1c(C(=O)Nc2ccccc2Cl)oc2ccc(S(=O)(=O)N3CCC4(CC3)OCCO4)cc12`, the inhibition is 31.2%.

On to `CCc1ccccc1NC(=O)/C(=C/c1ccccc1)c1ccccc1`, for which the inhibition is 16.4%.

Turning to `CC(=O)c1cnn(-c2cc(Oc3ccc(F)cc3)ncn2)c1C`, the inhibition was 42.5%.

Take `Cc1cccc(NC(=O)c2ccccc2NC(=O)C(C)(C)C)n1`: the inhibition is 11.7%.

Consider `CCCC(O)(c1ccc(OC)cc1)C(CN(C)C)c1ccccc1` (configuration not stated), for which the inhibition was -8.2%.

For `COc1ccc(Nc2nc(=O)[nH]nc2C)cc1`, the inhibition is 1.9%.

Regarding `Cc1cc(C(=O)N2CCN(c3ccccn3)CC2)c(C)o1`, the inhibition is 12.4%.

For `COc1ccc(C)cc1NC(=O)CSc1nc(SC)ns1`, the inhibition was -3.2%.

Turning to `Cc1ccsc1C(=O)OCC(=O)c1cc2ccccc2o1`, the inhibition was -30.4%.

With `C=CCN1C(=O)C(O)(CC(=O)c2ccc(Cl)cc2)c2ccccc21` (configuration not stated), the inhibition is 67.9% (active).

For the molecule `CCOC(=O)n1c(SCC(=O)N(CC)CC)nc2ccccc21`, the inhibition was 30.9%.

On to `Cc1ccc(-c2c3c(=O)n(C)c(=O)n(C)c3cn2-c2ccccc2O)cc1`, for which the inhibition is 43.7%.

Take `CCOC(=O)c1nc(Nc2ccc(C(=O)OC)cc2)c2ccccc2n1`: the inhibition was 59.5% (active).

With `Nc1nc2n(n1)C(c1ccco1)CC(c1ccc(Cl)c(Cl)c1)N2` (configuration not stated), the inhibition was 50% (active).

For `CC(C)CCNC(=O)Cn1c(=O)oc2cc(S(=O)(=O)N3CC(C)CC(C)C3)ccc21` (configuration not stated), the inhibition was 51.3% (active).

For `Cn1c(C(=O)NCCN2CCc3ccccc3C2)cc2c(=O)[nH]c3ccccc3c21`, the inhibition is 20%.

Turning to `CCOC(=O)C1CCCN(C(=O)CN(c2ccc(OC)cc2)S(=O)(=O)c2c(C)noc2C)C1` (configuration not stated), the inhibition was 11%.

For `COC(=O)c1c(CCl)noc1C(=O)NC(C)C`, the inhibition was -0.5%.

For the molecule `CCN1C(=O)/C(=C2/Sc3ccccc3N2CCCS(=O)(=O)O)SC1=S`, the inhibition is 7%.

Regarding `O=C(CC1(O)C(=O)N(CN2CCOCC2)c2ccccc21)c1ccccc1` (configuration not stated), the inhibition is -1%.

With `O=C(c1ccco1)N1CCN(C(=O)C2CC(c3ccc(F)cc3)=NO2)CC1` (configuration not stated), the inhibition was 5.7%.

With `Oc1ccc(CNc2ccccc2O)cc1`, the inhibition was 22.4%.

Consider `CCOC(=O)c1c(CN2CCOCC2)n(-c2ccccc2)c2ccc(O)cc12`, for which the inhibition is 38.1%.
